Here are results for one sequence from PMC7862700, “An all-to-all approach to the identification of sequence-specific readers for epigenetic DNA modifications on cytosine”.

What all share (assay): DAPPL (digital affinity profiling via proximity ligation, sequencing); 10 mM Tris-HCl pH 7.5, 50 mM NaCl, 1 mM DTT, 4% glycerol, room temperature, 30 min; GST-TFs on glutathione beads, 16-mer random dsDNA library, 0.1% formaldehyde crosslink after washing; high values mean tight binding
Conditions in all cases: protein: recombinant; tags: N-terminal GST; dsDNA, one strand shown

The target of one test is T1, ELK1 (Homo sapiens, UniProt P19419 1-428).
T1 sequence: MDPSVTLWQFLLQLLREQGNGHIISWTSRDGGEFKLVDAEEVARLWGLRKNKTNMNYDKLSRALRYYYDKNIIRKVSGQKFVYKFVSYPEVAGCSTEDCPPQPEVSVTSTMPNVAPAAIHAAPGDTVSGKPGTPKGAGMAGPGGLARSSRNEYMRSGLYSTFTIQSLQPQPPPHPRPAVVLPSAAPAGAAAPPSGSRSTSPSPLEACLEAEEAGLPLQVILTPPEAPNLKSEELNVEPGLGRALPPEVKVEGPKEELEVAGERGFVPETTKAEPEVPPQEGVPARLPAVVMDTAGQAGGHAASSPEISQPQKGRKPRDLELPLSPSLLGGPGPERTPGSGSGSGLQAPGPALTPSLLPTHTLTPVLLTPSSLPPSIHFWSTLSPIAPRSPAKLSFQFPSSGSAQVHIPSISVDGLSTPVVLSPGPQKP
The gist of the method: (§1)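 GST fusions of human transcription factors were expressed in yeast and captured with glutathione beads. Once given DNA barcodes and pooled alongside a tag-only sample, they were incubated for 30 min at room temperature with 200 nmole of a random double-stranded 16-mer DNA library in Tris/NaCl/DTT/glycerol buffer, then washed, crosslinked (0.1% formaldehyde), proximity-ligated, PCR-amplified and sequenced on an Illumina NextSeq500. The binding signal of each hexamer is its read frequency for a factor divided by its frequency for the tag-only sample.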

The next test deals with T2, GABPA (Homo sapiens, UniProt Q06546 1-454).
T2 sequence: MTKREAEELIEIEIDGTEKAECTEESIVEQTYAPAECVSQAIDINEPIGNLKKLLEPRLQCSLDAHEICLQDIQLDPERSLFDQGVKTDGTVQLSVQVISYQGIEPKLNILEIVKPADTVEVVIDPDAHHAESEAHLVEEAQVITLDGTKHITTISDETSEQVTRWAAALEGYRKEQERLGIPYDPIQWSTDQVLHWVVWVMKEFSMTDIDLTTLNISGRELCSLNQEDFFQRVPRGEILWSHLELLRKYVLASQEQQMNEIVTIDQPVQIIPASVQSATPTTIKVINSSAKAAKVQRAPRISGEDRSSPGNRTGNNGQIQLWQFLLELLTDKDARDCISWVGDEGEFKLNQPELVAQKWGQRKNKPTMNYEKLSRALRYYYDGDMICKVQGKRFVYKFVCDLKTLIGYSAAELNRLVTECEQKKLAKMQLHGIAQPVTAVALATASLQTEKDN
The method in brief: as §1

Another test addresses T3, ERG (Homo sapiens, UniProt P11308 1-479).
T3 sequence: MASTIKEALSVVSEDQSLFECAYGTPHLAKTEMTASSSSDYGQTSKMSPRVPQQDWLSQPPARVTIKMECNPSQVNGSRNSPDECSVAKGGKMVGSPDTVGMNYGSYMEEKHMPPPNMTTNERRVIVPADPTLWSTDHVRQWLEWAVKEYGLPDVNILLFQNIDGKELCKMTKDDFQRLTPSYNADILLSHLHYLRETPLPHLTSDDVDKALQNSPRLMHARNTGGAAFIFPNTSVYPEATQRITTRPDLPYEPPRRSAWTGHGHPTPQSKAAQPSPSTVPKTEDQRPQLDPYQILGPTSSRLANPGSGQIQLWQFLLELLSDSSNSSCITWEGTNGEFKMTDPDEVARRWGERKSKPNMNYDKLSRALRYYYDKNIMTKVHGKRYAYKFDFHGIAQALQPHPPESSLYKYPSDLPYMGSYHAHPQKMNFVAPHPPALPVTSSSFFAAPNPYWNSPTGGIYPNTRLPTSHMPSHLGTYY
The method in brief: as §1

The target in another test is ELF1 (Homo sapiens, UniProt P32519 1-619). The gist of the method:
as §1

Another test deals with T4, EHF (Homo sapiens, UniProt Q9NZC4 1-300).
T4 sequence: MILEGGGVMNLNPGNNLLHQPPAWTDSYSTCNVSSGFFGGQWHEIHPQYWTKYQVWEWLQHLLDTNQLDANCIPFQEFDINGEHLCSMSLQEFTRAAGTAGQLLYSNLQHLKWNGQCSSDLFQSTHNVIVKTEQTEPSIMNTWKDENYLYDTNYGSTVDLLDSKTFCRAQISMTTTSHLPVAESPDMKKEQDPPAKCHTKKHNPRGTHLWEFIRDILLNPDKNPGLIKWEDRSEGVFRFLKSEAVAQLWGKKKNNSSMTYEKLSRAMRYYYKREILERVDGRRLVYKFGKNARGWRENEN
The gist of the method:
as §1

For a further test, the target named is SPI1 (Homo sapiens, UniProt P17947 1-270). The gist of the method: as §1
In another test the target is SPIB (Homo sapiens, UniProt Q01892 1-262). The gist of the method: as §1
Sequence of SPIB (Q01892 whole entry): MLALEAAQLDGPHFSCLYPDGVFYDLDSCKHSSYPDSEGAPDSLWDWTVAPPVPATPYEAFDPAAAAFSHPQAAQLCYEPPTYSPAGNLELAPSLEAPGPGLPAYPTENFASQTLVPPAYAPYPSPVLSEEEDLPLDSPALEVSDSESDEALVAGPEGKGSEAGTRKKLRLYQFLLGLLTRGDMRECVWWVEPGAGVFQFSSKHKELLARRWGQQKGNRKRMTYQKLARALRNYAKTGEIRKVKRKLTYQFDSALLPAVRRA
The next test addresses T5, FEV (Homo sapiens, UniProt Q99581 1-238).
T5 sequence: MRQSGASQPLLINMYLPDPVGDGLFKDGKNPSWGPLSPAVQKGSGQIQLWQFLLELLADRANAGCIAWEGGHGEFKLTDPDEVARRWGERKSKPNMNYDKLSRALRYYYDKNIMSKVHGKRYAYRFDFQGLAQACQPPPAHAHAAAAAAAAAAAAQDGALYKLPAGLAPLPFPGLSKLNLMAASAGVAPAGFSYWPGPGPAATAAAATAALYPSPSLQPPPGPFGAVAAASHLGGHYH
The gist of the method:
as §1

The next test deals with ETV5 (Homo sapiens, UniProt P41161 1-510). The method in brief: as §1
Sequence of ETV5 (P41161 whole entry): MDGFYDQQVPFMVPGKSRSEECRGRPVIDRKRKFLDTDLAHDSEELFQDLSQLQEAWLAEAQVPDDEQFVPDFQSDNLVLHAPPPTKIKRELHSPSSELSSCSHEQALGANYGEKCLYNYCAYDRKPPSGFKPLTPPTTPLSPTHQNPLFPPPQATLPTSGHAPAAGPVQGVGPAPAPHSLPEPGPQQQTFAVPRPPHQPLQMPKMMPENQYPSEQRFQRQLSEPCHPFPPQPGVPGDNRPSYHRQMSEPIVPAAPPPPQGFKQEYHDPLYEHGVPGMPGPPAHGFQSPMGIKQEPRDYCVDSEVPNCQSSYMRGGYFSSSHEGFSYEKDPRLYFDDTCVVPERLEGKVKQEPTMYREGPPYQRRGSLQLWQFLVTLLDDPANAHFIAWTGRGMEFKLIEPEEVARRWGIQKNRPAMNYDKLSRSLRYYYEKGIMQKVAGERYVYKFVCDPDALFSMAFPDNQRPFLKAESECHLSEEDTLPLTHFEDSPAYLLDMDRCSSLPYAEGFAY
A further test deals with ELF4 (Homo sapiens, UniProt Q99607 1-663). The gist of the method:
as §1

The next test deals with T6, ELK4 (Homo sapiens, UniProt P28324-2 1-405).
T6 sequence: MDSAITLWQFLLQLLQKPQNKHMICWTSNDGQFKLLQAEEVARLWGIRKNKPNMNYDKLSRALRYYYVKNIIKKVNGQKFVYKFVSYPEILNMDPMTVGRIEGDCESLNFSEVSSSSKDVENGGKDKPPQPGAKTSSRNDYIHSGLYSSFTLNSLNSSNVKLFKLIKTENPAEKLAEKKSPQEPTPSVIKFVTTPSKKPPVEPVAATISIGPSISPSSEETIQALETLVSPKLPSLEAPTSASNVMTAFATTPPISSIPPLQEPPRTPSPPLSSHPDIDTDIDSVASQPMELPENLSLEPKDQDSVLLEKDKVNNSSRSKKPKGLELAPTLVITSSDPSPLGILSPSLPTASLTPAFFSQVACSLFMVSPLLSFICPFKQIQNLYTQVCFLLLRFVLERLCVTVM
The gist of the method: as §1

For another test, the target named is T7, ELF3 (Homo sapiens, UniProt P78545 1-371).
T7 sequence: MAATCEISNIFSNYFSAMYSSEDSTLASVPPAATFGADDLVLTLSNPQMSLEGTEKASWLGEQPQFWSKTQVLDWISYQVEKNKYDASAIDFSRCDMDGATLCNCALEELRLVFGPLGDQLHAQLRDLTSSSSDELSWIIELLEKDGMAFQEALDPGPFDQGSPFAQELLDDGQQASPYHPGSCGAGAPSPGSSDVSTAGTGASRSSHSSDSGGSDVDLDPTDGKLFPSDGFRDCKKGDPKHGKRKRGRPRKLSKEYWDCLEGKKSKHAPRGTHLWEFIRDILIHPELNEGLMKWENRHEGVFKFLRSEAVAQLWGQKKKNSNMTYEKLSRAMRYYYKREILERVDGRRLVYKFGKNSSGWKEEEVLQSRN
The gist of the method: as §1

For the next test, the target named is ETV1 (Homo sapiens, UniProt P50549 1-477). The method in brief:
as §1

The target in the next test is T8, ETV3L (Homo sapiens, UniProt Q6ZN32 1-361).
T8 sequence: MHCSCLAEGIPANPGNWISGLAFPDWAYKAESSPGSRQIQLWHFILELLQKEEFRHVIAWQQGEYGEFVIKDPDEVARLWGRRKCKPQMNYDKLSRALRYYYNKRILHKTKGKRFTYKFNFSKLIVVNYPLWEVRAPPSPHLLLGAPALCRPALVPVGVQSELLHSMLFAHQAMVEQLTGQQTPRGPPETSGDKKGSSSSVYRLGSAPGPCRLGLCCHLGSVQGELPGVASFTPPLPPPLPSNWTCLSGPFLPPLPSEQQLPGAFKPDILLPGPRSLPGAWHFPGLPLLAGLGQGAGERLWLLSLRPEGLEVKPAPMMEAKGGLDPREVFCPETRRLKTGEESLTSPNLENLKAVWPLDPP
The gist of the method: as §1

The target in the next test is T9, ETS2 (Homo sapiens, UniProt P15036 1-469).
T9 sequence: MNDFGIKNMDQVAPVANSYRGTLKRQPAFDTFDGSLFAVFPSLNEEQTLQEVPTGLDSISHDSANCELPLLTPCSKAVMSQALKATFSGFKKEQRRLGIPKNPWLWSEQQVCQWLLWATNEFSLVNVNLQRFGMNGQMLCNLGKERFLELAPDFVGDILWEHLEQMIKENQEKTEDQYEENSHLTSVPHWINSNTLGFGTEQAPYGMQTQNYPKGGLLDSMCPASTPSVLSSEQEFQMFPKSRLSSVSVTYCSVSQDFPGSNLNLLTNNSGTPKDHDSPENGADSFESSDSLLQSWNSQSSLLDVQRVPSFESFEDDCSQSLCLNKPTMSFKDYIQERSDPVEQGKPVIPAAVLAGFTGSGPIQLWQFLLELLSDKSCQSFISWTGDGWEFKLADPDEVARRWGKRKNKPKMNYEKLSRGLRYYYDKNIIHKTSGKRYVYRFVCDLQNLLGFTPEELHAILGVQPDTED
The method in brief: as §1

For a further test, the target named is T10, ETV7 (Homo sapiens, UniProt Q9Y603 1-341).
T10 sequence: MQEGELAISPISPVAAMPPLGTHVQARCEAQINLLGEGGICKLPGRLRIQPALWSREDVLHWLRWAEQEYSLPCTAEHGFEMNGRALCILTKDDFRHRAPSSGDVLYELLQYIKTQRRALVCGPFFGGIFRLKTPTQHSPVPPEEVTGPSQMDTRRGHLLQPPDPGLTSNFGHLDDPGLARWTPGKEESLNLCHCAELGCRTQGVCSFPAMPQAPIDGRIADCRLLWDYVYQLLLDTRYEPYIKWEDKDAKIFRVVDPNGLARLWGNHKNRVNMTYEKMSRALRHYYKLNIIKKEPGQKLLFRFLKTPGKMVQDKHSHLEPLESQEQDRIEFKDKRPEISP
The gist of the method: as §1

The next test addresses T11, ETV3 (Homo sapiens, UniProt P41162-2 1-143).
T11 sequence: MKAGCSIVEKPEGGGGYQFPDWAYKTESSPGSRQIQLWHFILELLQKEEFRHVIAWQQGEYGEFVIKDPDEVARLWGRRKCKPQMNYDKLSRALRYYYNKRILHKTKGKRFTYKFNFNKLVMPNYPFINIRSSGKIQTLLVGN
The method in brief:
as §1

The target in the next test is ETV6 (Homo sapiens, UniProt P41212 1-452). The method in brief:
as §1

Sequence of ETV1 (P50549 whole entry): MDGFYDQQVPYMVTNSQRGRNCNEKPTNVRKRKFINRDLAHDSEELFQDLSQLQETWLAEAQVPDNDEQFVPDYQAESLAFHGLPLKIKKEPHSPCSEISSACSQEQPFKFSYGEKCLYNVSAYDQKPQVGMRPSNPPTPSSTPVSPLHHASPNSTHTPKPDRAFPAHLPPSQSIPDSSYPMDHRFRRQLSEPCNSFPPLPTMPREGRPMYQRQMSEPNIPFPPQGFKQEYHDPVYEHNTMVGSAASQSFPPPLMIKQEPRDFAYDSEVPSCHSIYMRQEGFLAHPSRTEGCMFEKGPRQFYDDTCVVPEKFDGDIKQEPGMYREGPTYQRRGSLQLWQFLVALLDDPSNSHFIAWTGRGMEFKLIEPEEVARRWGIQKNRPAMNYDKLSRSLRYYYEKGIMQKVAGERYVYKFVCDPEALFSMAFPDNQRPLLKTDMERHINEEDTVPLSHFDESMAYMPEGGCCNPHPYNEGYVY
Sequence of ELF4 (Q99607 whole entry): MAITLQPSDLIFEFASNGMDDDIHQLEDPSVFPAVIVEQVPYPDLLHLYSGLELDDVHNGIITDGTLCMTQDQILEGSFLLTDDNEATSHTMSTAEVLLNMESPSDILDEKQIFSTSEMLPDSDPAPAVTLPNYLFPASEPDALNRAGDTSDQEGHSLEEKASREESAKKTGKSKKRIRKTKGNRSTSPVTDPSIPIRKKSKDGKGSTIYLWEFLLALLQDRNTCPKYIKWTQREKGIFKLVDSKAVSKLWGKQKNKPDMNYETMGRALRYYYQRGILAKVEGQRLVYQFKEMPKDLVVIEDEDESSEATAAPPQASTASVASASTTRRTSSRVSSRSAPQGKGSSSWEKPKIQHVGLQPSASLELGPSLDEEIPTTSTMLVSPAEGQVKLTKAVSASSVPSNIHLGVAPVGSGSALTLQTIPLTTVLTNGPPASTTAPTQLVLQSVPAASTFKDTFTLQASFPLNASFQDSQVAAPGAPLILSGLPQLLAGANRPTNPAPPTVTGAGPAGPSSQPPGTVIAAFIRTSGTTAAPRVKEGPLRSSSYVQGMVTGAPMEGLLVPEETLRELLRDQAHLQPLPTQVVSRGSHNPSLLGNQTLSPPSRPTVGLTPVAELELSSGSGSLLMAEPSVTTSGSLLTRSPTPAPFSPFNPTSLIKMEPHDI
Sequence of ELF1 (P32519 whole entry): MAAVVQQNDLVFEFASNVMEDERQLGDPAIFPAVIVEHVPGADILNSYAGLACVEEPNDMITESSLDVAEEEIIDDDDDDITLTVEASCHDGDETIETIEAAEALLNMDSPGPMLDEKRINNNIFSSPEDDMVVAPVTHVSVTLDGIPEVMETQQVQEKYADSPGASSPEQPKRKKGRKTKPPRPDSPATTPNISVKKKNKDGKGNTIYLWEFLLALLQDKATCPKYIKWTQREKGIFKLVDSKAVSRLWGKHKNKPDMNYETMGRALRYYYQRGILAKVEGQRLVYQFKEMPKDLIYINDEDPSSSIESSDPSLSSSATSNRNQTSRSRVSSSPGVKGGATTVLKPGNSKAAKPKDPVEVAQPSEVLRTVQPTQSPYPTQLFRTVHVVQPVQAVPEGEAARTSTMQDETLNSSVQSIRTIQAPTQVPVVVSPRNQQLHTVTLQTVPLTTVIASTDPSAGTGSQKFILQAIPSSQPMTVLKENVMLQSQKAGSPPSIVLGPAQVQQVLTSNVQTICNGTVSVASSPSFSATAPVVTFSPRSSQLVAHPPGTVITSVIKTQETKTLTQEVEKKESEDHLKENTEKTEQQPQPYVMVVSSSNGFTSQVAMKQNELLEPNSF
Sequence of ETV6 (P41212 whole entry): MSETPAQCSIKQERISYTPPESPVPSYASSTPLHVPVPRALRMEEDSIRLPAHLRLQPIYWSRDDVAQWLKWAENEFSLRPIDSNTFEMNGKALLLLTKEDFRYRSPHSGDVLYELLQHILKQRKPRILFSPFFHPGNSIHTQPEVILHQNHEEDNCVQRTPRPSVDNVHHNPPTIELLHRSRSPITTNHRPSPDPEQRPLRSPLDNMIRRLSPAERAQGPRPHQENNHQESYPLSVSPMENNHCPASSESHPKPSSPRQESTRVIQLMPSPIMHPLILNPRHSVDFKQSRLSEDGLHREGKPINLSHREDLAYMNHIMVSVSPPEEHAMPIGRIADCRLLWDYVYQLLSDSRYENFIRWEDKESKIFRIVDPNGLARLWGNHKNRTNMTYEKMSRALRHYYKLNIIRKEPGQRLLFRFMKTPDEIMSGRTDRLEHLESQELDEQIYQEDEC

In the case of ACCGGC, the binding signal with ELK1 is 1.08 fold enrichment (6-mer frequency, TF over GST control); with GABPA, 1.12 fold enrichment (6-mer frequency, TF over GST control); with ERG it was 1.13 fold enrichment (6-mer frequency, TF over GST control); with ELF1, 1.19 fold enrichment (6-mer frequency, TF over GST control); in the test with EHF, 1.12 fold enrichment (6-mer frequency, TF over GST control); in the test with SPI1, 1.17 fold enrichment (6-mer frequency, TF over GST control). The binding signal is 1.3 fold enrichment (6-mer frequency, TF over GST control) with SPIB; 1.14 fold enrichment (6-mer frequency, TF over GST control) in the test with FEV; 1.1 fold enrichment (6-mer frequency, TF over GST control) in the test with ETV5; 1.03 fold enrichment (6-mer frequency, TF over GST control) with ELF4; 1.1 fold enrichment (6-mer frequency, TF over GST control) with ELK4; 1.21 fold enrichment (6-mer frequency, TF over GST control) in the test with ELF3. In addition, the binding signal with ETV1 is 1.23 fold enrichment (6-mer frequency, TF over GST control); with ETV3L it was 1.21 fold enrichment (6-mer frequency, TF over GST control); in the test with ETS2, 1.17 fold enrichment (6-mer frequency, TF over GST control); with ETV7, 1.06 fold enrichment (6-mer frequency, TF over GST control); with ETV3, 1.15 fold enrichment (6-mer frequency, TF over GST control); with ETV6, 1.31 fold enrichment (6-mer frequency, TF over GST control).
